Measured values from PubChem BioAssay.
Calls of active or inactive are those of the source.

Key:
[1] = test system: Plasmodium falciparum Sir2 (PF13_0152, Sir2A); test: Plasmodium falciparum Sir2A binding compounds – biochemical, small-molecule microarray, 635 nm fluorescence, primary screen (AID 1098); conditions: fluorescence 635 nm, higher = more signal;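 note: score merges spot fluorescence intensity with its signal-to-noise ratio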
[2] = probe aDKK1 binding to arrayed compounds – biochemical, biotinylated probe, 635/667 nm fluorescence, primary screen (AID 1099); conditions: small-molecule microarray, higher = more signal;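 note: score merges 667nm spot fluorescence with signal to noise across triplicate slides; reference of the scale not given here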
[3] = probe aCHRDL2 binding to arrayed compounds – biochemical, biotinylated probe, 635/667 nm fluorescence, primary screen (AID 1100); conditions: small-molecule microarray, higher = more signal
[4] = change in splice reporter luminescence, either direction, cell-based, HEK293, spliceosome inhibition project, primary screen (AID 1101); conditions: HEK293 splicing luciferase reporter, 24 h, higher = more signal, called active from +8 up or from −8 down;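 note: HEK293 cells carrying a splicing-competent luciferase reporter gene; test concentration not given here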
[5] = target: Fibroblast growth factor 10 (Homo sapiens) (UniProt O15520); test: compounds binding fibroblast growth factor 10 – biochemical, small-molecule microarray, 635 nm fluorescence, primary screen (AID 1102); conditions: FGF10 binding, fluorescence 635 nm, higher = more signal
[6] = test system: glycogen synthase kinase-3 (GSK3A per assay name; protocol says GSK3B); test: compounds binding glycogen synthase kinase-3 – biochemical, small-molecule microarray, 635 nm fluorescence, GSK3A, primary screen (AID 1103); conditions: fluorescence 635 nm, higher = more signal; note: the record names both GSK3A and GSK3B
[7] = target: Epidermal growth factor receptor (Homo sapiens) (UniProt P00533); test: compounds binding epidermal growth factor receptor – biochemical, small-molecule microarray, 635 nm fluorescence, primary screen (AID 1104); conditions: EGFR binding, higher = more signal;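 note: score merges 667 nm emission intensity with spot signal to noise over triplicate slides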
[8] = target: Follistatin-related protein 3 (Homo sapiens) (UniProt O95633); test: compounds binding follistatin-related protein 3 – biochemical, small-molecule microarray, 635 nm fluorescence, primary screen (AID 1105); conditions: FSTL3 binding, higher = more signal;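 note: score merges emission near 667 nm and signal to noise per printed spot across three slides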
[9] = target: Dickkopf-related protein 1 (Homo sapiens) (UniProt O94907); test: small molecules binding DKK1 protein – biochemical, small-molecule microarray, 635 nm fluorescence scan, primary screen (AID 1106); conditions: higher = more signal;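 note: score merges emission near 667 nm with signal to noise over three replicate slides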
[10] = test system: Inhibin beta A chain (activin A); test: small molecules binding activin A – biochemical, small-molecule microarray, 635 nm fluorescence scan, primary screen (AID 1107); conditions: INHBA, higher = more signal;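 note: mouse activin A protein probed at 4.33 µg/mL on printed slides; score merges bound-protein fluorescence near 667 nm with spot signal-to-noise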

Chain of Dickkopf-related protein 1 (Homo sapiens) (O94907 whole entry, looked up): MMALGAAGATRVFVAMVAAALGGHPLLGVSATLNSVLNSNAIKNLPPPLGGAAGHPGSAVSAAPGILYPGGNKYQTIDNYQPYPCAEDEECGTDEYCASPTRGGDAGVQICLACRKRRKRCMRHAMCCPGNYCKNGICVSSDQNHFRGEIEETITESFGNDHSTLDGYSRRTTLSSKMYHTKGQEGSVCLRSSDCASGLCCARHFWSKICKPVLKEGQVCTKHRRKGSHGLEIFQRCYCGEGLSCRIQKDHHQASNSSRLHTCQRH
Chain of Follistatin-related protein 3 (Homo sapiens) (O95633 whole entry, looked up): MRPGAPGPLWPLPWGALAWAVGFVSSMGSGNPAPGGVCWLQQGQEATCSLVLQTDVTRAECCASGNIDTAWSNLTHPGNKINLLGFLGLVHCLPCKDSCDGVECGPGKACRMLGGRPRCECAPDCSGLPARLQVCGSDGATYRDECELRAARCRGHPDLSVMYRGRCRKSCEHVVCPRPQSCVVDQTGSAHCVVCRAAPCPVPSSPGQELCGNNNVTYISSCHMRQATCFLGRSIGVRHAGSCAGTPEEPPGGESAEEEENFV
Chain of Epidermal growth factor receptor (Homo sapiens) (P00533 whole entry, looked up): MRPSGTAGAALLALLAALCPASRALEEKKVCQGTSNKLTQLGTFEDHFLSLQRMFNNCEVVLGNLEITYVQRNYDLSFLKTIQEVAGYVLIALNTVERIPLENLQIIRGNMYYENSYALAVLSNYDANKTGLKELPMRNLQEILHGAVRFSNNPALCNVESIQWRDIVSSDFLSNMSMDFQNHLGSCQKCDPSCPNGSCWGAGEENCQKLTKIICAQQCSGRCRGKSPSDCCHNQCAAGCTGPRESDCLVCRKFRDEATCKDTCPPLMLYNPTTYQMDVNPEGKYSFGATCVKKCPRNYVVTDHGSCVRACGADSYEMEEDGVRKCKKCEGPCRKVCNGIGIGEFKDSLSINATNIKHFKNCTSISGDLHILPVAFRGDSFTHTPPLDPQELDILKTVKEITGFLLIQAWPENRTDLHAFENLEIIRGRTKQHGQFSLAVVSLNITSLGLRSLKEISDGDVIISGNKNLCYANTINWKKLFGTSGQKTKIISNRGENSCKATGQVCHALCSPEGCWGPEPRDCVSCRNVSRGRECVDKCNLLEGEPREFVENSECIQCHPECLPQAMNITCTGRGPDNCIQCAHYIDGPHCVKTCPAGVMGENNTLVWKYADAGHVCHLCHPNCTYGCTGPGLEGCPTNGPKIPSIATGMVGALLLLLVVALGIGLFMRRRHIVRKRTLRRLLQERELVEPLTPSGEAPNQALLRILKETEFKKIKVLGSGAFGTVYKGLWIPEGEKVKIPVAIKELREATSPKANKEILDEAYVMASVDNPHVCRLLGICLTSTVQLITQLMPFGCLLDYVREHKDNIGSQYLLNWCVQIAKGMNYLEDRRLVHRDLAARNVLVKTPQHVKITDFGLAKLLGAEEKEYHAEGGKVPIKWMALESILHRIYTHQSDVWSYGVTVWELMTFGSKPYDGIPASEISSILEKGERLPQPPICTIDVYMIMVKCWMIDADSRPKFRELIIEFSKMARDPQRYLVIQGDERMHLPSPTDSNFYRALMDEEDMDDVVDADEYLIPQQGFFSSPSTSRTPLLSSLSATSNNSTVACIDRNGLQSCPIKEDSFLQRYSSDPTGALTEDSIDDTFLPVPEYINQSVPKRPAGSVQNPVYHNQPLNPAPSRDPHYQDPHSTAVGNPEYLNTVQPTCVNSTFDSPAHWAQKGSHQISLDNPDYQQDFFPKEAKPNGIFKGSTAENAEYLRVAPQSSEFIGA
Chain of Fibroblast growth factor 10 (Homo sapiens) (O15520 whole entry, looked up): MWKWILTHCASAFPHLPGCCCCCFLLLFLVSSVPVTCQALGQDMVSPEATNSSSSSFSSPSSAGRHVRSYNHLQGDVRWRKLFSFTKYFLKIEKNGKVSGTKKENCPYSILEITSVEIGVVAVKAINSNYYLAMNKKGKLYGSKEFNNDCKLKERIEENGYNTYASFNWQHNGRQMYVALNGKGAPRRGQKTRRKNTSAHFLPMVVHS

Structure (SMILES) | composite z-score [1] | composite z-score [2] | composite z-score [3] | z-score [4] | composite z-score [5] | composite z-score [6] | composite z-score [7] | composite z-score [8] | composite z-score [9] | composite z-score [10]
C=CCC(OC(C)=O)[C@@H]1[C@@H](N(Cc2ccc(-c3cccc(C(F)(F)F)c3)o2)C(=O)c2cccc3ccccc23)c2cc(OCCCO)ccc2N1C(=O)Cc1ccc2ccccc2c1 (stereo not given in full) | 0.25 | 0.102 | 0.291 | -0.896 (inactive) | 0.0246 | -1.07 | -0.352 | 0.117 | -0.282 | 0.95
C=CCOC(=O)[C@H]1[C@@H]2C(=O)O[C@@H](c3ccccc3)[C@@H](c3ccccc3)N2[C@@H](c2ccc(OCCOC(=O)[C@H]3C[C@H]4C(=O)N[C@@H](CCCCN(C)C)C(=O)N4[C@H]3c3cccc(OCCO)c3)cc2)[C@]12C(=O)Nc1ccc(I)cc12 | 0.79 | -0.267 | -0.254 | 1.52 (inactive) | 1.32 | 1.16 | 0.527 | 1.46 | 1.07 | 1.11
O=C(NC1CC1)[C@@H]1c2ccccc2C(=O)N(C2Cc3ccccc3C2)[C@H]1c1ccc(CO)cc1 | 0.188 | -0.053 | 0.438 | 0.199 (inactive) | 0.467 | 1.3 | 0.473 | 0.53 | 0.951 | 0.338
C=C(CCCC)C(=O)CC[C@H](OC(=O)c1cccnc1)c1ccc(OCCO)cc1 | 0.142 | -0.117 | 0.27 | 0.98 (inactive) | -0.0659 | -0.0084 | -0.317 | -0.173 | 0.183 | 0.877
C=CCNC(=O)[C@@H]1[C@H]2C(=O)O[C@H](c3ccccc3)[C@H](c3ccccc3)N2[C@H](c2ccc(OCCO)cc2)[C@@]12C(=O)N(C(=O)OCCOC)c1ccc(C#CCNC(N)=O)cc12 | 1.43 | 0.478 | 0.747 | 0.184 (inactive) | 0.704 | 0.549 | 0.555 | 0.898 | 0.554 | 1.2
CC(C)(C)OC(=O)CC[C@@]1(C(=O)N2CCCCC2)N=C(c2ccc(OCCCO)cc2)O[C@@H]1c1ccccc1 | 1.74 | 0.555 | 0.452 | 0.0826 (inactive) | 1.46 | 1.3 | 0.197 | 0.858 | -0.219 | 0.6
COC(=O)[C@]1(Cc2ccccc2)N=C(c2ccc(OCCCO)cc2)O[C@@H]1c1ccccc1N=[N+]=[N-] | 1.54 | 0.124 | 0.527 | -1.56 (inactive) | 0.79 | 0.519 | -0.0527 | 0.257 | -0.0949 | 0.796
C=CC[C@]1(C(N)=O)COC(c2ccc(OCCCO)cc2)=N1 | -0.171 | -0.145 | 0.381 | -0.359 (inactive) | 0.577 | -0.557 | 0.0704 | -0.235 | -0.314 | 0.927
COCC(=C=CC[C@H](O)c1ccccc1OCCO)CCO | 1.52 | 0.0439 | -0.423 | 0.338 (inactive) | 0.919 | 0.485 | -0.865 | 0.612 | 0.274 | 0.564
CN1C(=O)C2C=CC(C(O)C=Cc3ccc([N+](=O)[O-])cc3)N(Nc3ccccc3)C2C1=O (stereo not given) | 0.967 | 0.0403 | -0.175 | 1.21 (inactive) | 0.718 | 1.15 | 0.692 | 1.06 | 0.587 | 1.02
COc1ccc([Si](C)(C)[C@@H]2[C@@H](CCO)O[C@]3(C(=O)N(Cc4cccc(N5CCOC5=O)c4)c4ccccc43)[C@H]2C)cc1 | 0.75 | 0.644 | 0.246 | -0.871 (inactive) | 0.415 | 0.67 | 0.0548 | 0.648 | 0.405 | 0.593
COCCCNC(=O)[C@@]1(CCS(=O)(=O)c2ccccc2)N=C(c2ccc(OCCCO)cc2)O[C@H]1c1ccccc1N=[N+]=[N-] | 1.41 | 0.879 | 0.942 | -0.0182 (inactive) | 1.49 | 0.79 | -0.0333 | 1.25 | 0.267 | 0.796
CCCC(=O)N(CCc1c[nH]c2ccccc12)[C@@H]1CC(C(=O)NCCO)=C[C@H](Oc2c(I)cc(CO)cc2OC)[C@H]1O | -0.575 | -0.334 | -0.516 | -0.125 (inactive) | -0.0122 | -0.431 | 0.164 | 0.0027 | 0.404 | 0.181
O=C1OCC=C[C@H]2OC34C=CCN(CCN5CCOCC5)C(=O)[C@H]3N(CCO)C(=O)[C@@H]4[C@@H]12 (stereo not given in full) | 1.47 | -0.0283 | -0.224 | 0.308 (inactive) | -0.787 | 0.0559 | -0.14 | 0.241 | -0.0563 | 0.0758
C[N+](C)(C)CCCC[C@@H]1NC(=O)[C@@H]2C[C@H](C(=O)NCCCCCN)[C@H](c3ccc(O)cc3)N2C1=O | 1.55 | 1.16 | 0.808 | -1.1 (inactive) | 1.42 | 1.29 | 0.024 | 0.878 | 0.308 | 0.199
O=C1C2C=CC(C(O)c3ccc4c(c3)OCO4)N(Nc3ccc([N+](=O)[O-])cc3)C2C(=O)N1c1ccccc1 (stereo not given) | 1.73 | -0.0669 | -0.162 | -0.0322 (inactive) | 0.67 | 0.675 | 0.342 | 0.381 | 0.207 | 0.278
C=C(CCCC)/C(=C/C[C@@H](OC(C)=O)c1ccccc1OCCO)c1cc(C(=O)OC)ccc1OC | 0.175 | -0.211 | -0.271 | -0.5 (inactive) | -0.104 | 0.098 | -0.657 | -0.458 | -0.149 | 0.864

Structure (SMILES) | composite z-score [1] | composite z-score [2] | composite z-score [3] | z-score [4] | composite z-score [5] | composite z-score [6] | composite z-score [7] | composite z-score [8] | composite z-score [9] | composite z-score [10]
O=C(O)[C@H](Cc1ccccc1)n1cc(-c2ccccc2)nn1 | 0.0064 | -0.284 | -0.367 | -0.544 (inactive) | 0.467 | 0.569 | 0.293 | 0.179 | 0.31 | 0.267
C=C[C@H](C)[C@@H](OC(=O)Nc1ccc(SC)cc1)c1ccc(O)c2ccccc12 | 1.3 | -0.118 | 0.216 | -0.8 (inactive) | 1.33 | 1.28 | 1.07 | 1.44 | 1.34 | 0.482
COC(=O)c1c2oc(c1C(=O)OC)C(=O)NC1(CCCCC1)c1cn(nn1)C[C@H](Cc1ccccc1)NC(=O)N[C@H](CO)CC2 | -0.856 | 0.0173 | -0.709 | -0.365 (inactive) | 1.15 | 0.386 | 0.0053 | 0.34 | 0.25 | -0.007
CO[C@H]1O[C@H](CO)[C@@H](OC(=O)Nc2ccc(Br)cc2)[C@@H]2OC(=O)[C@H](Cc3cccc(Br)c3)C/C=C/C[C@@H](Cc3cccc(Br)c3)C(=O)O[C@@H]12 | 0.272 | -0.157 | 0.179 | -0.838 (inactive) | 0.383 | -1.05 | -0.461 | 0.285 | -0.0367 | 0.0396
O=C1OCC=C[C@H]2OC34C=CCN(Cn5nnc6ccccc65)C(=O)[C@H]3N(CCCCCO)C(=O)[C@@H]4[C@@H]12 (stereo not given in full) | 0.665 | 0.26 | 0.586 | -0.313 (inactive) | -0.658 | -0.614 | -1.31 | -0.77 | -1.29 | -0.212
[N-]=[N+]=Nc1ccccc1C[C@@]1(C(=O)N2CCCCC2)N=C(c2ccc(OCCCO)cc2)O[C@@H]1c1ccccc1N=[N+]=[N-] | 0.95 | 1.32 | 1.32 | 0.766 (inactive) | 0.914 | 1.05 | 0.105 | 0.673 | -0.0252 | 1.59
NC(=O)N1C(=O)C2C(C1=O)C1C=C(CCCO)C2C(C2CC2)N1Cc1cc2c(cc1Br)OCO2 (stereo not given) | -0.267 | -0.165 | 0.32 | 0.901 (inactive) | -0.395 | -0.645 | -0.376 | -0.252 | -0.891 | 0.943
CCCC1(C(=O)OC)C=C2C(=C(c3ccccc3)C(=O)C2C)CN1 (stereo not given) | -0.495 | 0.717 | 1.16 | -1.14 (inactive) | -0.157 | -0.636 | -0.278 | -0.0458 | -0.704 | 1.44
O=C1O[C@@H](c2ccccc2)[C@@H](c2ccccc2)N2[C@@H](c3ccc(OCCO)cc3)[C@]3(C(=O)Nc4ccc(C#CC5=CCCCC5)cc43)[C@@H](C(=O)N3CCCCCCC3)[C@H]12 | 1.66 | 2.71 | 1.43 | -0.447 (inactive) | 1.32 | 1.33 | 1.71 | 1.58 | 2.08 | 1.91
COC(=O)[C@H](Cc1ccccc1)N[C@H](/C=C/C1CC1)[C@@H](O)Cc1ccccc1 | -0.111 | -0.351 | 0.327 | -1.16 (inactive) | -0.66 | -1.22 | -0.579 | -0.244 | -0.506 | 0.0419
NC(=O)NCC#Cc1ccc2c(c1)[C@]1(C(=O)N2)[C@H](C(=O)O)[C@H]2C(=O)O[C@H](c3ccccc3)[C@H](c3ccccc3)N2[C@@H]1c1ccc(O)cc1 | 0.783 | 1.18 | 1.24 | 0.72 (inactive) | 0.295 | -0.576 | -0.16 | 1.28 | 0.181 | 1.25
CCCNC(=O)[C@@]1(Sc2ccc(C)cc2)CC(=O)N(Cc2ccccc2C(F)(F)F)[C@@H]1c1ccc(CO)cc1I | 1.53 | 0.277 | 0.726 | -1.6 (inactive) | 0.441 | 0.119 | -0.293 | 1.01 | 0.262 | 1.24
O=C1O[C@H](c2ccccc2)[C@H](c2ccccc2)N2[C@H]1[C@@H](C(=O)NC[C@H](O)c1ccccc1)[C@]1(C(=O)Nc3ccccc31)[C@H]2c1ccc(O)cc1 | 0.758 | -0.0713 | 0.489 | -0.4 (inactive) | 1.3 | 0.476 | 0.555 | 0.749 | 0.964 | -1.04
NC(=O)[C@@]1(Cc2ccccc2)N=C(c2ccc(OCCCO)cc2)O[C@H]1c1ccccc1 | 0.363 | 0.963 | 1.22 | -1.26 (inactive) | 1.15 | -0.327 | 0.0149 | -0.68 | -0.348 | 0.87
CC1CC/C=C\[C@H]2OC34C=CCN(c5ccc6ccccc6c5)C(=O)[C@H]3N(CCO)C(=O)[C@@H]4C2C(=O)O1 (stereo not given in full) | 1.76 | -0.122 | 0.915 | -0.538 (inactive) | -0.681 | -0.844 | -1.13 | -0.391 | -1.02 | 0.838
NC(=O)[C@@H]1[C@H]2C(=O)O[C@H](c3ccccc3)[C@H](c3ccccc3)N2[C@H](c2ccc(O)cc2)[C@@]12C(=O)Nc1ccc(C#CC3=CCCCC3)cc12 | 0.735 | -0.0562 | -0.42 | -2.28 (inactive) | 0.676 | 0.439 | -0.122 | 0.31 | -0.333 | 0.763
